CD11b adhes inh = inhibitors of CD11b/CD18 adhesion to fibrinogen, primary screen, K562 cells, luminescence; 93,000 tested, 0.54% active; ATPlite luminescence; Mn2+ added to activate the integrin; Integrin beta-2 (Homo sapiens) + Integrin alpha-M (Homo sapiens), P05107+P11215; inhibition, % at 10 µM;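 active = primary inhibition of 50% or more at 10 µM, then 40% or more on retest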
CYP2C9 inhib = blockers of cytochrome P450 2C9 activity – biochemical, luminescence, ADME assay, primary screen; P11712; CYP2C9 Supersomes, luciferin-H conversion; inhibition, % at 5 µM; 96,000 tested, 20% active;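 active = blocking of liver enzyme CYP2C9 beyond about 50% at 5 µM, limit read from the data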
Target sequence (P11712 whole entry, looked up): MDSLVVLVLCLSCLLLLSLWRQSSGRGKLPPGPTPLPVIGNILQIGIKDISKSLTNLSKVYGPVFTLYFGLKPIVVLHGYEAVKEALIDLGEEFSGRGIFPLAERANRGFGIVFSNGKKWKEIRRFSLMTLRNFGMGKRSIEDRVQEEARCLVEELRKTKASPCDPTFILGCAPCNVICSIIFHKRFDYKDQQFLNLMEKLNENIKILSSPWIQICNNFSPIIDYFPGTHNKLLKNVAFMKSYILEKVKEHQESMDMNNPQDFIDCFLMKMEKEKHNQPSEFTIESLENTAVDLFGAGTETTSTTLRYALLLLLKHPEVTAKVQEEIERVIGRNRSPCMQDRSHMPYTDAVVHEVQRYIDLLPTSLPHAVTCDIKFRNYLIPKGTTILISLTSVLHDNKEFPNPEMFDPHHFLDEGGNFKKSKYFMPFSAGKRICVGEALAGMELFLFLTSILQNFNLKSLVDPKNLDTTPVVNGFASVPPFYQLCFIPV
Mac1 fbg enh = enhancers of CD11b/CD18 adhesion to fibrinogen, primary screen, K562 cells, luminescence; activation, % at 10 µM; Integrin beta-2 (Homo sapiens) + Integrin alpha-M (Homo sapiens), P05107+P11215; 93,000 tested, 0.07% active; ATPlite luminescence;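 active = 10 µM primary screen giving 50% or more activity, confirmed by 40% or more on retest at that dose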
CYP2C9 activ = human CYP2C9 activators, primary screen, biochemical, luminescence; recombinant CYP2C9, luciferin-H conversion; stronger effect = higher value; factor 1 = untreated enzyme, 0 = blocked; activation factor at 5 µM; 96,000 tested, 1.4% active; Cytochrome P450 2C9 (Homo sapiens), P11712;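 active = activation factor of 2 or more for CYP2C9 at a 5 µM dose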;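 note: 0 = sulfaphenazole-blocked wells and 1 = vehicle-only wells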
CYP2C19 act = human CYP2C19 activators, primary screen, biochemical, luminescence. activation factor at 5 µM. 96,000 tested, under 10 active. recombinant CYP2C19, luciferin-H EGE luminescence; stronger effect = higher value; 0 = fully inhibited enzyme, 1 = untreated enzyme;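 active = activation factor of at least 2 at 5 µM in the primary screen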;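 note: 0 = wells with 2.5 mM tranylcypromine and 1 = vehicle-only wells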
CYP2C19 inh = blockers of cytochrome P450 2C19 activity – biochemical, luminescence, ADME assay, primary screen; P33261; CYP2C19 Supersomes, luciferin-H EGE luminescence, 30 min; inhibition, % at 5 µM; 96,000 tested, 21% active;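 active = CYP2C19 inhibition above a set limit at 5 µM in the primary screen, cut at about 50% in these data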;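 note: plate controls were negative control wells for no effect and 2.5 mM tranylcypromine positive control for full effect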
Active calls of the source: *; x = no result shown. In the library only some 28% were active in any assay of this set; here they are far more common.

SMILES	CD11b adhes inh	CYP2C9 inhib	Mac1 fbg enh	CYP2C9 activ	CYP2C19 act	CYP2C19 inh
O=C1NC(=O)/C(=C\c2ccc(Sc3ccc(Cl)cc3)o2)N1	-4	20	-1	0.8	0.8	17
Cc1nc(N)sc1N=Nc1ccc(Br)cc1	6	37	5	0.6	0.7	33
Cc1ccc(Cl)c(OCC(=O)OCC(=O)NC2CCCc3ccccc32)c1 (stereo unspecified)	0	x	1	x	x	x
Cc1noc(C)c1CSc1nc2sc(C)c(C)c2c(=O)n1-c1ccccc1	-24	50*	4	0.5	1	-3
N#CCSc1nnc(Nc2ccccc2)s1	-10	42	3	0.6	0.2	84*
COc1ccccc1N1CCN(CC(O)COc2ccc3c(c2)CCC3)CC1 (stereo unspecified)	-3	-34	2	1.3	1	4
CCC(=O)OC1(C#CCOc2ccc(OC)cc2)CCN(C)CC1	-19	-9	5	1.1	0.3	66*
CC1CN(C(=S)NC(=O)c2ccc([N+](=O)[O-])cc2)CC(C)O1 (stereo unspecified)	x	10	x	0.9	0.9	10
Cc1ccc(S(=O)(=O)/N=S(\C)CC2CC2(Cl)Cl)cc1 (stereo unspecified)	-9	-60	0	1.6	0.4	58*
O=C(OCc1nnc(-c2ccccc2)o1)C1=COCCO1	-30	-1	-2	1	0.5	51*
O=C(NCc1ccncc1)C12CC3CC(CC(C3)C1)C2	2	49	-2	0.5	0.5	52*
COc1ccccc1N1CCN(C(c2cccs2)C(C)NS(=O)(=O)c2ccccc2)CC1 (stereo unspecified)	-3	86*	-7	0.1	0.3	72*
COc1ccccc1-c1nnc(SCC(=O)Nc2c(Cl)cccc2Cl)o1	-18	74*	3	0.3	0.2	85*
COc1ccc(C2N(S(=O)(=O)c3ccccc3)CCN2S(=O)(=O)c2ccc(C)cc2)cc1 (stereo unspecified)	11	65*	-3	0.4	0.1	86*
Cc1ccc(NC(=O)/C(=C\c2cccc([N+](=O)[O-])c2)NC(=O)c2cccs2)cc1	x	15	x	0.9	0.9	6
Cc1cc(SCc2cc(=O)[nH]c3ccccc23)nc2ccccc12	-17	-1	-1	1	1.1	-6
CC(C)(C)c1ccc(OCCCC(=O)NC2=NCCS2)cc1	1	32	-2	0.7	0.4	65*
O=C(OCC(=O)N1CCN(C(=O)c2ccco2)CC1)c1cc(=O)c2ccccc2o1	-5	5	1	1	1	-5
O=C(Cn1c(=O)oc2cc(S(=O)(=O)NCc3ccccc3)ccc21)NCc1ccco1	-3	61*	1	0.4	1	2
COc1cccc(OC)c1NC(=O)C1CCCN1C(=O)NCc1ccccc1 (stereo unspecified)	2	-3	-4	1	1	-3
O=C(NCc1ccc2c(c1)OCO2)C1CCN(S(=O)(=O)c2ccc(Br)s2)CC1	-28	46	2	0.5	0.4	65*
c1ccc(N2CCN(c3cnccn3)CC2)nc1	-2	-3	0	1	0.6	42
Cc1nn(Cc2ccccc2Cl)c(C)c1NC(=O)CCCn1nc([N+](=O)[O-])c(Cl)c1C	-9	x	4	x	x	x
CNc1nc(C)c(C(=O)OCc2ccccc2)s1	5	54*	0	0.5	0.2	85*
Cc1cc(=O)[nH]c(S/C=C/c2ccccc2)n1	-6	36	1	0.6	0.8	17
SMILES	CD11b adhes inh	CYP2C9 inhib	Mac1 fbg enh	CYP2C9 activ	CYP2C19 act	CYP2C19 inh
CCOC(=O)N1CCN(C(=O)c2nn(-c3cc(OC)cc(OC)c3)c(=O)c3ccccc23)CC1	-23	80*	1	0.2	0.4	63*
COc1ccc(-c2cc(-c3ccccc3O)[nH]n2)cc1	11	47	-2	0.5	0.7	27
O=C(CSc1nnc(-c2cccnc2)o1)c1cc2ccccc2oc1=O	-60	70*	67	0.3	1	0
COc1c(Cl)cc(C(=O)Nc2ccccc2-c2ccccc2)cc1Cl	x	43	x	0.6	0.7	32
COc1ccccc1NC(=O)N1CCN(c2ncccn2)CC1	-34	-141	3	2.4*	0.6	42
Cc1noc(C)c1S(=O)(=O)N1CCC(C(=O)N2CCN(c3ccccc3Cl)CC2)CC1	6	16	-2	0.8	1	0
Cc1cc([N+](=O)[O-])c(C(C)(C)C)cc1N	5	0	-5	1	0.1	89*
CCOc1cccc(OCCCCN2CCOCC2)c1	14	-7	-4	1.1	0.7	25
Cc1cc(N2CCCC2=O)cc(C)c1S(=O)(=O)NCCOc1ccccc1	-17	92*	0	0.1	0.1	88*
CNc1nc(C)c(C(=O)OCC(=O)OC)s1	0	5	-1	1	0.9	6
CCSC1=C(C#N)C(c2ccc(OC)c(OC)c2)CC(=O)N1 (stereo unspecified)	-2	27	1	0.7	0.4	63*
COc1ccc(-c2cc3ccccc3oc2=O)cc1NC(=S)NC(=O)c1ccc2c(c1)OCCO2	x	1	x	1	1.1	-14
COc1cc2c(cc1NC(=S)Nc1cccc(C(F)(F)F)c1)oc1ccccc12	58	79*	-6	0.2	0.3	70*
O=C(c1c(F)c(F)c(F)c(F)c1F)N1CCN(c2cccc(C(F)(F)F)c2)CC1	-1	35	-7	0.7	0.7	29
CC1CCN(S(=O)(=O)c2ccc3ncn(CC(=O)N(C)Cc4ccccc4)c(=O)c3c2)CC1	x	49	x	0.5	0.8	18
COc1ccc(S(=O)(=O)Nc2cc(C)c(O)c(S(=O)(=O)c3ccccc3)c2)cc1	-11	79*	5	0.2	0.5	53*
CC(C)(C)NS(=O)(=O)c1ccc(NC(=O)C(Sc2ccccc2)c2ccccc2)cc1 (stereo unspecified)	-1	63*	-8	0.4	0.8	15
CCOC(=O)C1CCCCN1C(=O)CCc1c(C)nc2cc(-c3ccccc3)nn2c1C (stereo unspecified)	-4	60*	-3	0.4	0.3	68*
CCCCSc1nnc(-c2ccccc2N)c(=O)[nH]1	3	21	-4	0.8	1	3
O=C(O)C1CC=CCC1C(=O)Nc1ccc(S(=O)(=O)N2CCCc3ccccc32)cc1 (stereo unspecified)	25	63*	0	0.4	1.1	-8
NC(=O)C1CCN(Cc2nc(-c3ccccc3)no2)CC1	-2	7	-2	0.9	1	5
C=CCNC(=O)c1onc(CSc2ccc(C(C)C)cc2)c1C(=O)O	x	87*	x	0.1	0.8	21
CCn1c(SCc2cccc(C)c2)nnc1-c1ccccc1	2	5	-7	1	0	97*

Assay outcomes (PubChem BioAssay)
